# Most compounds without a hit are left out; they make up all but 6.6% or so of the library.
# TGFb inhibitor: inhibitors of TGF-b signaling. Potency, µM (top dose mostly 46.1 µM), for inactives: at the highest dose activity, negative = inhibition, most hits filed as inhibitors. AID 588855. HepG2 CAGA-GFP TGF-b/SMAD3 reporter, GFP fluorescence, 18 h; TGF-beta stimulated, 500 pg/mL final. 410,000 compounds, 1.2% hits; note: % is set by controls: 0 for no effect and ±100 for the full control effect; nearly all actives have a fitted effect of over 65% in size
#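 First, reporter cells (HEPG2 CAGA-GFP) rested 2 h at 37 degrees C. Next, compounds were pinned in and TGF-beta added to 500 pg/mL final. After 18 h, GFP was imaged per cell and summed per well.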
# HT1080 IDH1KD tx: HT-1080 IDH1 knockdown cell toxicity (counter line) | HT-1080 IDH1 knockdown viability, ATP luminescence, 48 h | Potency, µM (doses to about 46.1 µM), for inactives: at the highest dose activity, negative = toxicity, hits mostly cytotoxic | 360,000 compounds, 2% hits;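 note: 0% = DMSO wells and -100% = cell-free medium wells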
#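 Knockdown cells (IDH1KD HT-1080) received compounds 2 h after plating at 750 cells/well and were kept 48 h at 37 °C in 5% FBS RPMI. A CellTiter-Glo luminescence read gave % activity for curve fitting.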
# KB-V1 MDR tox: KB-V1 MDR subline cytotoxicity. KB-V1 MDR cells viability, CellTiter-Glo, 72 h. Potency, µM (series often up to 46.1 µM), most hits filed as cytotoxic. 400,000 compounds, 3.4% hits. AID 1347076; note: % is set by controls: 0 for no effect and ±100 for the full control effect; nearly all actives have a fitted effect of over 60% in size
#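 Cytotoxicity via CellTiter-Glo luminescence after 72 h compound exposure at 37 degrees C. Cells: drug-selected KB-V1 line, DMEM phenol-red free plus 10% FBS. Compounds tested at multiple concentrations; normalized data fitted to concentration-effect curves.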
# KB-3-1 cytotox: KB-3-1 parental cell cytotoxicity; KB-3-1 viability, CellTiter-Glo ATP luminescence, 72 h; Potency, µM (titrated, usually from 46.1 µM), most hits filed as cytotoxic; 400,000 compounds, 1.4% hits; note: % is set by controls: 0 for no effect and ±100 for the full control effect; nearly all actives have a fitted effect of over 60% in size
#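 Multi-concentration cytotoxicity screen in KB-3-1 cells grown in DMEM lacking phenol red with 10% FBS. After 72 h at 37 °C with compound, ATP-dependent luminescence was recorded.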
# HT1080NT lethal: kills 2HG-producing HT-1080-NT fibrosarcoma cells. HT-1080-NT fibrosarcoma viability, CellTiter-Glo ATP luminescence, 48 h. Potency, µM (highest dose often 46.1 µM), inactives show top-dose activity, negative = less viability, hits mostly cytotoxic. 360,000 compounds, 1.6% hits;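 note: NT is the 2HG producing partner of a matched IDH1 knockdown line; 0% = DMSO-treated cells and -100% = media-only wells without cells; nearly all actives have a fitted effect of over 55% in size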
#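 Viability by CellTiter-Glo luminescence after 48 h compound exposure at 37C of HT-1080-NT cells (750/well, RPMI, 5% FBS). % activity scaled between DMSO wells and medium-only wells, then curve-fitted and categorized by curve class.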
# HepG2 tox: HepG2 cytotoxicity, counter-screen for TGF-b inhibitors | 410,000 compounds, 0.76% hits | Potency, µM (series often up to 46.1 µM), without a hit: at the top dose activity change, negative = cytotoxicity, most hits filed as cytotoxic | HepG2 CAGA-GFP viability, ATP luminescence, 18 h | AID 588856
#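 HepG2 CAGA-GFP cells (1000/well, DMEM with 1% FBS) received compound, then TGF-beta at 500 pg/mL final, and were incubated 18 hours at 37 degrees C. Viability was read by CellTiter-Glo luminescence. Media-only wells were set as complete cell-killing and DMSO as no toxicity.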
# An asterisk follows results filed as active; i = inactive; ? = inconclusive; / = not tested or not shown; ! = a repeat was not active. Calls come from the whole dose curve; as a rule, active = well fitted curve in the direction sought with a large enough effect; inconclusive = small, poorly fitted or top-dose-only effect, or another doubt; inactive = no such curve, though single readings can be large; an effect the other way counts as inactive or inconclusive. Potency is the fitted concentration of half-maximal effect.
SMILES,TGFb inhibitor,HT1080 IDH1KD tx,KB-V1 MDR tox,KB-3-1 cytotox,HT1080NT lethal,HepG2 tox
CC1(C)CC[C@]2(C(=O)O[C@@H]3O[C@H](CO)[C@@H](O)[C@H](O)[C@H]3O)CC[C@]3(C)C(=CCC4[C@@]5(C)CC[C@H](O[C@@H]6O[C@H](C(=O)O)[C@@H](O[C@H]7OC[C@@H](O)[C@@H](O)[C@@H]7O)[C@H](O)[C@H]6O)C(C)(C)C5CC[C@]43C)[C@@H]2C1 (stereo partly drawn),23%,9%,i,i,16%,-9%
Cc1ccc(-c2nc3cccnc3s2)cc1NS(=O)(=O)c1ccc2c(c1)CCCC2,5%,-2%,i,i,-2%,-14%
CN(C)S(=O)(=O)c1cccc(NC(=O)COC(=O)CCSc2ccc(Cl)cc2)c1,8%,2%,i,i,0%,2%
CCOc1ccc(S(=O)(=O)Nc2ccccc2SC)cc1,21%,-28%,16µM*,?,-30%,-25%
COc1cc(C(=O)N=c2sc3ccccc3n2C)cc(OC)c1OC,6%,-1%,4.6µM*,i,-2%,-14%
COc1ccc(C2CC(=O)c3cc(-c4nc(-c5cccc(Cl)c5)cs4)c(=O)[nH]c3C2)cc1OC (stereo not drawn),4%,/,i,i,/,-7%
CC(C)(C)[C@H]1CCC(=O)N([C@H](CSc2ccccc2)Cc2ccccc2)CC1,11µM*!,8%,?,?,15%,-21%
CNCCCC12CCC(c3ccccc31)c1ccccc12,39%,?,?,?,18µM*,-81%
Cc1c(/C=N/NC(=O)CNc2ccccc2)c2ccccn2c1C(=O)c1ccc(Cl)cc1,-18%,-11%,2.3µM*,i,-2%,-16%
CCOc1cc(CN2CCN(c3cccc(C(F)(F)F)c3)CC2)ccc1OC,?,8%,?,i,-7%,-30%
O=C(NC1=NCCS1)c1ccc(Cl)c(S(=O)(=O)N2CCc3ccccc32)c1,?,1%,13µM*,?,10%,0%
CSc1ccc(/C=C2\C=C(C(O)c3ccc(SC)cc3)c3ccccc32)cc1 (stereo not drawn),-7%,/,?,16µM*,/,-28%
Cc1cc(C(=O)COc2ccc(-c3nnco3)cc2)c(C)n1Cc1ccccc1,-5%,?,2.9µM*,16µM*,?,-26%
Cc1cc(C)cc(N/C(N)=N/c2nc(C)cc(C)n2)c1,-4%,1%,21µM*,?,5%,-2%
CCOc1cc(NC(=O)c2ccco2)c(OCC)cc1NC(=O)c1ccco1,20%,20%,i,i,32%,17%
Cc1cc(C)c2ccccc2n1,-2%,/,i,i,/,-6%
Fc1ccccc1-c1nnc2c3ccccc3nc(N3CCOCC3)n12,-8%,3%,i,i,11%,-17%
Cn1cccc/c1=N\c1cccc[n+]1C,-31%,23µM*,i,i,-11%,-8%
COc1cc(OC)cc(-n2c(=O)c3ccccc3n(Cc3ccccc3C#N)c2=O)c1,25%,/,i,i,/,10%
COc1ccc2c(c1)c(C(=O)CN1CCN(C(=O)c3ccco3)CC1)c(C)n2C,5%,4%,23µM*,i,2%,-2%
CC(=O)Nc1ccc(N2C(C(C)=O)=NN(c3ccccc3)C2c2cccs2)cc1 (stereo not drawn),2%,?,?,i,-6%,-13%
N/C(=N\c1nc2c(c(=O)[nH]1)CCC2)Nc1cccc(Cl)c1,2%,?,?,?,?,-4%
O=C(NCc1ccc(F)cc1)c1cc(C2CCCCN2C(=O)c2ccc3c(c2)CCO3)on1 (stereo not drawn),-9%,-14%,?,21µM*,2%,-24%
Cc1cccc(N2CCN(C(=O)c3ccnn3C)CC2)c1C,0%,0%,i,i,-4%,8%
CCN(CC)CCN(Cc1cc2ccc(C)cc2[nH]c1=O)C(=S)Nc1ccccc1C(=O)OC,17%,18µM*,?,?,?,-11%
SMILES,TGFb inhibitor,HT1080 IDH1KD tx,KB-V1 MDR tox,KB-3-1 cytotox,HT1080NT lethal,HepG2 tox
COc1ccc(CNC(=O)Cn2nc(N3CCN(c4ccccc4)CC3)ccc2=O)c(OC)c1,-19%,/,i,i,/,-13%
O=C(CN1CCOCC1)Nc1ncc(Cc2cccc(Cl)c2)s1,-6%,-1%,i,i,1%,-11%
Cc1ccccc1CN1C(=O)c2ccccc2S(=O)c2ccc(C(=O)NCc3ccco3)cc21 (stereo not drawn),0%,/,i,i,/,-5%
CC(C)(C)n1ncc2c(=O)n(Cc3ccc(C#N)cc3)cnc21,-14%,/,/,/,/,-29%
N#CC(C#N)=NNc1ccc(S(=O)(=O)N2CCCCC2)cc1,7.9µM*,-9%,i,i,-4%,-44%
Cc1cc2oc(=O)cc(CN3CCN(S(=O)(=O)c4ccc5c(c4)OCCO5)CC3)c2cc1C,-11%,-4%,i,i,-8%,-1%
O=C(NC(=S)N1CCN(C(c2ccccc2)c2ccccc2)CC1)c1ccc(S(=O)(=O)N2CCOCC2)cc1,-4%,-12%,21µM*,i,-7%,-10%
CN(C)S(=O)(=O)Oc1ccsc1C(=O)Nc1ccccc1Cl,0%,-19%,i,i,-9%,-7%
O=C(NCCC1=CCCCC1)C(=O)NCC(c1ccco1)N1CCN(c2ccccc2F)CC1 (stereo not drawn),-14%,2%,4.1µM*,i,13%,6%
CCOC(=O)C[C@H]1c2ccccc2S(=O)(=O)N1Cc1ccc(Cl)cc1,?,4%,16µM*!,?,0%,-6%
CC(C)CCNC(=O)C1CCN(c2nc3ccccc3o2)CC1,-14%,-29%,13µM*,?,-9%,-24%
O=C(NCc1ccccc1)c1cc(C2CCCCN2C(=O)c2ccc3c(c2)CCO3)on1 (stereo not drawn),-1%,1%,i,i,3%,2%
CCN1c2ccccc2-n2cccc2C12CCN(C(=O)Nc1ccccc1Br)CC2,-18%,/,i,i,/,-34%
Cc1cc(S(=O)(=O)c2ccc([N+](=O)[O-])cn2)ccc1Br,?,3.7µM*,?,?,2.3µM*,2%
CCOc1ccc(NCc2cccn2-c2nnc(N3CCC(C(=O)NCCCN4CCCCC4CC)CC3)s2)cc1 (stereo not drawn),-20%,-19%,?,i,-24%,14µM*
Cn1c(=O)c2c(-c3ccccc3)n3c4ccccc4nc(-c4ccccc4)c3c2n(C)c1=O,-3%,/,i,i,/,-2%
Cc1cc(/C=C2/SC(=S)N(c3cccc(Cl)c3)C2=O)c(C)n1-c1cccnc1,?,3.3µM*,i,i,?,-4%
